Test results published in paper PMC5540273 (PLoS ONE, 2017).

Tested on: T1, MLK1
T1 construct: gene MAP3K9
Conditions: concentration: 1 μM, replicates: in singlicate; n = 1
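Note: KINOMEscan kinase panel screen.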

Structure (SMILES) | %Inh
N#CC1(c2cccc(C(=O)Nc3cccc(Oc4ccc5nc(NC(=O)C6CC6)sc5n4)c3)c2)CC1 | 1%
O=C(Nc1n[nH]c2nc(-c3ccccc3)ccc12)C1CC1 [SB-708999] | 0%
CC(C)c1nc(-c2cccc(NS(=O)(=O)c3c(F)cccc3F)c2)c(-c2ccnc(Nc3ccc(N4CCOCC4)nc3)n2)s1.Cl [GSK1723980] | 89%
Cl.Cl.NCC(NC(=O)c1cc(-c2cccnc2)c(-c2ccnc3[nH]ccc23)s1)c1ccccc1 (stereo not shown) [GSK1323434] | 0%
COC(=O)Nc1nc2cc(Oc3ccc(NC(=O)Nc4cccc(SC)c4)cc3)ccc2[nH]1.Cl [GW697999] | 0%
O=C(Nc1n[nH]c2nc(-c3ccccc3O)ccc12)C1CC1 [SB-711880] | 0%
O=C(Nc1n[nH]c2cc(-c3cccs3)ccc12)C1CC1 [SB-731284] | 0%
O=C(Nc1c(F)cccc1F)c1cc(C(=O)c2ccccc2F)c[nH]1 [GSK1326180] | 3%
Cc1ccc(Nc2ccnc(Nc3ccc(C)c(F)c3)n2)cc1O.Cl [GW582868] | 60%
COc1cccc(-c2nc(-c3ccccc3)[nH]c2-c2ccncc2)c1 [SB-610250] | 0%
CCn1cnc2c(NCc3ccccc3)ncnc21 [SKF-96418] | 0%
Cl.Cl.NC(CNC(=O)c1cc(Br)c(-c2ccnc3[nH]ccc23)s1)c1ccccc1 (stereo not shown) [GSK1322949] | 0%
CN(c1ccc(F)c(NC(=O)c2cccc(OC(C)(C)C#N)c2Cl)c1)c1ccc2nc(NC(=O)C3CC3)sc2n1 | 0%
Fc1cc(Cl)ccc1Nc1ccnc2cc(-c3ccc(CN4CCOCC4)o3)ccc12 [GW560109] | 2%
COc1cc(Nc2ccnc3cc(-c4ccncc4)ccc23)cc(OC)c1OC.Cl [GW494610] | 2%
Cc1ccc(O)cc1Nc1ccnc2cc(-c3ccc(CN4CCCCC4)o3)ccc12 [GW557777] | 2%
Nc1ncc(-c2ccc3nccc(-c4ccncc4)c3c2)cc1S(=O)(=O)N1CCCCC1 [GSK1693850] | 0%
COc1ccc(C)c(Nc2ccnc(Nc3ccc(-c4cnc[nH]4)cc3)n2)c1.Cl [GW784041] | 30%
Fc1cc(Cl)ccc1Nc1ccnc2cc(-c3ccc(CN4CCSCC4)o3)ccc12 [GW560106] | 14%

Structure (SMILES) | %Inh
Cc1ccc(NC(=O)c2ccnc(N3CCCCC3)c2)cc1-c1ccc(C(=O)NCC2CC2)cc1 [GW775610] | 0%
CCOc1nccc(-c2c(-c3ccc(F)cc3)ncn2C2CCNCC2)n1 [SB-249175] | 3%
O=C(O)C(F)(F)F.O=c1[nH]ccc2nc(N[C@@H]3CCNC3)nc(Nc3ccc4c(c3)S(=O)(=O)CC4)c12 [GSK2181306] | 79%
c1ccc(Oc2ccc(Nc3ccnc4cc(-c5ccc(CN6CCCCC6)o5)ccc34)cc2)nc1 [GW567143] | 2%
Cc1ccc(C)c(NC(=O)Nc2ccc(C)c(-c3ccc(C(=O)Nc4ccncc4)cc3)c2)c1 [GSK1398473] | 0%
Cn1cc(-c2cnc(N)c3c(-c4ccc5c(c4)CCN5C(=O)Cc4ccccc4)csc23)cn1 [GSK2593074] | 14%
O=C(O)C(F)(F)F.O=c1[nH]ccc2nc(N[C@@H]3CCNC3)nc(Nc3cc(Cl)cc(Cl)c3)c12 [GSK2188764] | 95.7%
Cl.O=C(Nc1ccc(Oc2ccc3[nH]c(NC(=O)c4ccco4)nc3c2)cc1)Nc1cc(C(F)(F)F)ccc1F [GW683134] | 28%
Cc1cccc(Nc2nc(NCCN)ncc2C(N)=O)c1 [GSK1292139] | 85%
CC(C)NCC(Cc1ccccc1)NC(=O)c1cc(Br)c(-c2ccnc3[nH]ccc23)s1.Cl.Cl (stereo not shown) [GSK1383281] | 4%
Nc1cccc(-c2ccc3c(N)n[nH]c3c2)c1 [GSK2193613] | 10%
COc1cc(Nc2nccc(N3CCC(NS(=O)(=O)c4ccc(NC(C)=O)cc4)CC3)n2)cc(OC)c1OC [GSK1379825] | 52%
Cc1nn2c(=O)cc(N3CCO[C@H](C)C3)nc2n1Cc1cccc(Cl)c1Cl [GSK2373693] | 0%
CN1CCN(Cc2ccc(NC(=O)Nc3ccc(N(C)c4ccnc(Nc5ccc(CS(C)(=O)=O)cc5)n4)cc3)cc2)CC1.Cl [GW827654] | 14%
COC(=O)Nc1nc2ccc(Oc3ccc(CC(=O)Nc4cc(C(F)(F)F)ccc4F)cc3)cc2[nH]1 [GW680903] | 0%
COc1ccc(C2=C(Nc3cccc(O)c3)C(=O)NC2=O)cc1 [SB-390766] | 0%
CN(C)c1ncnc2nc[nH]c12 [SKF-31736] | 0%
Cc1cc(-c2ccnc(Nc3cccc(C#N)c3)n2)cc(C)c1O [GSK1440913] | 66%
